# From PubChem
# PREPL inh = human PREPL enzyme inhibition; AID 2751; inhibition, % at 5.96 µM; recombinant PREPL, fluorescence polarization activity-based probe; 320,000 tested, 0.68% active; in the data active = inhibition above about 43%
# Target sequence (Q4J6C6 whole entry, looked up): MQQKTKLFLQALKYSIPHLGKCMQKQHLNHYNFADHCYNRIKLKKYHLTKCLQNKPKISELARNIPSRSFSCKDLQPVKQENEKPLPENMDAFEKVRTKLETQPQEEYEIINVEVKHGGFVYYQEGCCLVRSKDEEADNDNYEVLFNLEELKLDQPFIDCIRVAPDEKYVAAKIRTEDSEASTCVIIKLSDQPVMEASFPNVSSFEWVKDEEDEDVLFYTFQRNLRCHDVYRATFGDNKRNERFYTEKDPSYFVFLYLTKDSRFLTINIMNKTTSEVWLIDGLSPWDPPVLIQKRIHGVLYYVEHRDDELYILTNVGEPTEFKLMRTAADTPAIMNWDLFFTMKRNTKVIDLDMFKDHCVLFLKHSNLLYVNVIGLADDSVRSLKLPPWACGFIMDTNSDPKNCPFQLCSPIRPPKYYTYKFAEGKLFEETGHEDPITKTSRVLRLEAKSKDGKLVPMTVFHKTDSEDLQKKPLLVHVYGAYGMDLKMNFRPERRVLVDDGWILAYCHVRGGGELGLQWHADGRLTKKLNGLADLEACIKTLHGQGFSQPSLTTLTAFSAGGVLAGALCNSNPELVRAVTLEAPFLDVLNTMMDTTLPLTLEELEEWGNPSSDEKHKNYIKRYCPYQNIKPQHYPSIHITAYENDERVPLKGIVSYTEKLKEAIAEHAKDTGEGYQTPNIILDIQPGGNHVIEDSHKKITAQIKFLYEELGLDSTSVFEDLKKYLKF
# ATG4B inhibitor = blocks human ATG4B protease cleavage of LC3 substrate; Q9Y4P1; ATG4B cleavage of LC3-PLA2, NBD-HPC fluorescence, 1 h; 340,000 tested, 0.51% active; inhibition, % at 8.33 µM; in the data active = inhibition above about 40%
# MEKK2wt PB1 HTS = raises or lowers MEK5 binding to wildtype human MEKK2 PB1 domain; Q9Y2U5; bead flow cytometry, Alexa488-MEK5 binding to MEKK2 WT; actives lie on both sides; binding response (% of control), % at 10 µM; 290,000 tested, 1.1% active; in the data active = binding response below about 67% or above about 130%
# MEKK2mut PB1 HTS = signal of MEK5 binding to mutant human MEKK2 PB1 domain; bead flow cytometry, Alexa488-MEK5 binding to MEKK2 mutant; percent response, % at 10 µM; 290,000 tested, 0.35% active; AID 1530; in the data active = percent response above about 24%, passing the limit was not always enough
# MEKK3 PB1 HTS = modulators (inhibitors or enhancers) of MEK5 binding to human MEKK3 PB1 domain | Q99759 | bead-based flow cytometry, Alexa488-MEK5 binding to MEKK3; actives lie on both sides; 0 = blocked by unlabeled MEK5, 100 = vehicle | binding response (% of control), % at 10 µM | 290,000 tested, 1.4% active | AID 1529;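 active = binding response more than 3 SD above or below the average of its plate-row segment, actives on both sides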;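 also: Alexa488 bead fluorescence after subtracting the streptavidin-only scavenger bead signal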
# UBC13 inh = human UBC13 polyubiquitination inhibition. UBC13 polyubiquitin chain formation, TR-FRET. inhibition, % at 20 µM. 330,000 tested, 0.47% active. AID 485273; in the data active = inhibition above about 45%, passing the limit was not always enough
# MEKK2wt confirm = raises or lowers MEK5 binding to wildtype human MEKK2, retest; shares compounds with MEKK3 PB1 HTS; bead flow cytometry, Alexa488-MEK5 binding to MEKK2 WT; actives lie on both sides; binding response (% of control), % at 10 µM; 5,900 tested, 2.4% active; AID 1892; in the data active = binding response below about 16% or above about 210%; inactive = in between
# MEKK2mut-MEK5 = signal of MEK5 binding to mutant human MEKK2, retest; AID 1893; 5,900 tested, 2% active; shares compounds with MEKK3 PB1 HTS; bead flow cytometry, Alexa488-MEK5 binding to MEKK2 mutant; percent response, % at 10 µM; in the data active = percent response mostly above about 71%, no sharp cut-off; inactive = mostly below about 38%;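 also: higher means compound restores mutant binding toward wildtype level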
# MEKK3 confirm = MEKK3-MEK5 PB1 inhibition, single concentration confirmation; shares compounds with MEKK3 PB1 HTS; bead flow cytometry, Alexa488-MEK5 binding to MEKK3; hits give low values; binding response (% of control), % at 10 µM; 5,900 tested, 1.8% active; AID 1894;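 active = binding response below 72% of control, or above a set upper limit, though filed actives all read lower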;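 also: lower values mean stronger disruption of MEK5 binding to MEKK3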
# Numbers stand for hits; - = inactive; . = not tested or not shown; [ ] = remark or other dose. An excerpt weighted towards active compounds, which were near 3.1% of everything screened.
SMILES,PREPL inh,ATG4B inhibitor,MEKK2wt PB1 HTS,MEKK2mut PB1 HTS,MEKK3 PB1 HTS,UBC13 inh,MEKK2wt confirm,MEKK2mut-MEK5,MEKK3 confirm
C[C@H]1C=CC(=O)O[C@H]1c1ccccc1,-,-,-,-,122,-,-,-,-
CCCCCCCCCC(=O)N1c2ccccc2NC(=O)C1CC(=O)Nc1ccc(C(=O)O)cc1 (stereo unspecified),-,-,-,-,-,-,.,.,.
Cc1ccc(Sc2nc(C)cc(C)c2S(C)(=O)=O)cc1,-,-,-,-,82.0[inhibitor],-,-,-,-
COc1cc(C(Nc2ccc(S(=O)(=O)N3CCC(C)CC3)cc2)C(=O)NCC2CCCO2)cc(OC)c1OC (stereo unspecified),-,-,-,-,-,-,.,.,.
O=c1c(C=NCCN2CCNCC2)c(-c2ccccc2)[nH]n1-c1ccc([N+](=O)[O-])cc1,-,.,179,-,-,-,-,-,-
CN(C)C(=O)CSc1nnc(NC(=O)CCc2ccccc2)s1,-,-,-,-,-,-,.,.,.
N#CC1=C(N)NC(SCc2ccc(F)cc2)=C(C#N)C12CCCCC2,-,-,-,-,82[inhibitor],-,-,-,-
COc1ccc(CCN2CC(C(=O)Nc3nccs3)CC2=O)cc1OC (stereo unspecified),-,-,.,.,.,-,.,.,.
Nc1cc(S(=O)(=O)Nc2cc(Cl)ccc2Cl)ccc1N1CCCC1,-,-,40[inhibitor],-,36[inhibitor],-,-,-,-
Cc1ccc(S(=O)(=O)N2CCCOC2)cc1,-,-,-,-,79[inhibitor],-,-,-,-
O=C(CSc1nnc(CNc2cccc(Cl)c2)o1)OC1CCCCC1,-,-,-,-,-,-,.,.,.
NC(=O)C1CCN(C2=C(NS(=O)(=O)c3ccccc3)C(=O)c3ccccc3C2=O)CC1,-,-,-,-,-,-,.,.,.
COc1cc(OC)cc(-c2c(-c3cccs3)c3cc(-c4ccc5[nH]ccc5c4)ccc3n2C)c1,-,-,.,.,.,-,.,.,.
Cc1cc(C(=O)COC(=O)c2ccc[nH]c2=O)c(C)n1-c1ccccc1F,-,-,-,-,-,-,.,.,.
O=C(CSc1nnc(NC(=O)C2CC2)s1)Nc1ccccc1Cl,-,-,-,-,-,-,.,.,.
O=C(Nc1nn[nH]n1)c1cc(-c2ccc(Cl)c(Cl)c2Cl)nc2ccccc12,-,-,139,-,-,-,-,-,-
COc1ccc(CN(C)C(=O)COC(=O)c2ccc(-c3ccccc3)cc2)c(OC)c1OC,.,-,.,.,.,-,.,.,.
CCOC(=O)COn1c(=O)c(-c2cccs2)[n+]([O-])c2ccccc21,-,-,26[inhibitor],-,15[inhibitor],-,-,-,-
Cc1ccc2[nH]c(C(=O)NCCN3CCCC3)cc2c1,-,-,137,-,-,-,-,-,-
CN(C)S(=O)(=O)N(CCN1CCOCC1)Cc1ccccc1F,-,-,-,24,-,-,-,-,-
C(=C\c1nc(N2CCCC2)c2ccccc2n1)/c1ccccc1,-,-,158,-,-,-,-,-,-
O=C(c1ccccc1)N1CCSC1=S,-,-,-,-,-,-,.,.,.
CCCN(CC(=O)Nc1ccccc1OC)C(=O)c1nc2nc(C)ccn2n1,-,-,.,.,.,-,.,.,.
COc1cc2c(cc1OC)C(C)N(C(=O)c1cc3c(=O)oc4ccc(C)cc4c3s1)CC2 (stereo unspecified),-,-,-,-,-,46.7,.,.,.
CCOC(=O)/C(N=Nc1c(Br)cc(Br)cc1Br)=C(\C)O,-,-,-,-,126,-,-,-,-
SMILES,PREPL inh,ATG4B inhibitor,MEKK2wt PB1 HTS,MEKK2mut PB1 HTS,MEKK3 PB1 HTS,UBC13 inh,MEKK2wt confirm,MEKK2mut-MEK5,MEKK3 confirm
O=C(NCCN1CCOCC1)C1(C(F)(F)F)C/C(=C\Cc2ccccc2)CCCO1 (stereo unspecified),-,-,-,-,-,-,.,.,.
OC(CNCC1CCCO1)Cn1c2ccccc2c2ccccc21 (stereo unspecified),-,-,-,-,-,-,.,.,.
O=C(NCCCN1CCOCC1)/C(=C/c1ccc(F)cc1)NC(=O)c1ccccc1,-,-,-,-,-,-,.,.,.
CC(Cc1c[nH]c2ccccc12)C(=O)O (stereo unspecified),-,-,-,-,-,-,.,.,.
CCOC(=O)N1CCN(C(=O)C(=O)c2cn(CC(=O)N3CCCCCC3)c3ccccc23)CC1,-,-,2.0,-,-,-,.,.,.
O=C1c2ccccc2S(=O)(=O)c2cc(N3CCC4(CC3)OCCO4)ccc21,-,-,-,-,-,-,.,.,.
Cc1occc1-c1nnc(SCC(=O)Nc2ccc(F)cc2)n1Cc1ccccc1,-,-,2.0[inhibitor],-,2.0[inhibitor],-,-,-,-
COc1ccccc1C(=O)Nc1ccccc1N1CCN(C(=O)c2ccc(Cl)cc2)CC1,-,-,-,-,-,-,.,.,.
Cc1cccc(/C=N/c2sc3c(c2C(=O)OC(C)(C)C)CCN(C)C3)c1O,-,-,141,-,-,-,-,-,-
COc1ccc(C(C(=O)NC2CCCC2)N(C(=O)c2ccoc2C)c2ccccc2)cc1 (stereo unspecified),-,-,-,-,137.0,-,-,-,-
CCOC(=O)/C(C#N)=C/c1cc2cc(C)c(C)cc2nc1Cl,-,-,-,-,-,-,.,.,.
CCOC(=O)c1c(C)n(-c2ccc(C)cc2)c2ccc(OCC(O)CN3CCN(C)CC3)cc12 (stereo unspecified),.,-,289,104,-,.,214,71,-
Cc1cc(C)c(NC(=O)C2CCCN2C(=O)NC2CCCCC2)c(C)c1 (stereo unspecified),-,-,-,-,125,-,-,-,-
CCn1c(Cc2ccccc2)nnc1SCC(=O)Nc1ccc(OC)cc1,-,-,-,-,44[inhibitor],-,-,-,-
CC(C)Cn1c(CN2CCN(C(=O)c3ccco3)CC2)nc2c1c(=O)n(C)c(=O)n2C,-,-,-,-,141,-,-,-,-
CCOC(=O)COc1c(Br)cc(C2NC(=O)NC(C)=C2C(C)=O)cc1OC (stereo unspecified),-,-,-,-,131.0,-,-,-,-
O=C(NNc1ccc(Cl)cc1)c1c(F)cccc1Cl,-,-,-,-,-,-,.,.,.
CC(=O)Nc1ccc(NC(=O)COc2cccc3c2OC(C)(C)C3)cc1,-,-,-,-,-,-,.,.,.
CCOCCCNc1nc2c(C)cccn2c(=O)c1/C=C1\SC(=S)N(CC(C)C)C1=O,-,-,.,.,.,-,.,.,.
